Key:
Assay in all cases: PBM binding z-score (relative to random genomic background probes); higher = stronger binding; sequences stand for … in GC…GCGATTGACAGCGTAGAATGAAGG
[1] = test system: FXR:RXRa (NR concentration 270 nM, RXRa partner concentration 90 nM)
Method in brief: (§1)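 Scanned fluorescence from custom Agilent 4×180K protein-binding microarrays was regression-normalized. Binding z-scores use random background probes as reference. Ligand-free nuclear receptor dimers were incubated on the arrays for 1 h and detected with antibodies against each partner (one per run).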

[2] = test system: LXRa:RXRa (NR concentration 270 nM, RXRa partner concentration 90 nM)
Method in brief: as §1

[3] = test system: LXRa homodimer (NR concentration 270 nM)
Method in brief: as §1

[4] = test system: LXRb homodimer (NR concentration 270 nM)
Method in brief: as §1

[5] = test system: PPARa:RXRa (NR concentration 270 nM, RXRa partner concentration 90 nM)
Method in brief: as §1

[6] = test system: PPARg:RXRa (NR concentration 180 nM, RXRa partner concentration 90 nM)
Method in brief: as §1

[7] = test system: PPARg:RXRa 270nM:90nM, anti-RXR (NR concentration 270 nM, RXRa partner concentration 90 nM)
Method in brief: as §1

[8] = test system: PPARg:RXRa 30nM:10nM, anti-RXR (NR concentration 30 nM, RXRa partner concentration 10 nM)
Method in brief: as §1

[9] = test system: PPARg:RXRa 90nM:30nM, anti-RXR (NR concentration 90 nM, RXRa partner concentration 30 nM)
Method in brief: as §1

[10] = test system: LXRb:RXRa (NR concentration 270 nM, RXRa partner concentration 90 nM)
Method in brief: as §1

Sequence | PBM binding z-score [1] | PBM binding z-score [2] | PBM binding z-score [3] | PBM binding z-score [4] | PBM binding z-score [5] | PBM binding z-score [6] | PBM binding z-score [7] | PBM binding z-score [8] | PBM binding z-score [9] | PBM binding z-score [10]
CGTCCAAGGTCAAAGGTCAGCGAAGAGATGACGG | 8.78 | 7.06 | 3.38 | 1.66 | 7.31 | 11 | 8.69 | 8.19 | 9.49 | –
AATACAGGGTGATCGTAGGCCAGAGTACGCACAG | -0.0324 | 0.162 | -0.234 | -0.0404 | 0.576 | 1.2 | 0.407 | 0.131 | 0.149 | –
TGTCAAAGTTCTAAGGTAACGTAAGTATCCACAC | 0.449 | 0.196 | -0.388 | -0.268 | 0.624 | 0.871 | 1.41 | 0.457 | 1.15 | –
CCTACTGGGCCAAGGTCATTGACCAGTCAAAGCA | 3.77 | 4.03 | 1.67 | -0.702 | 4.03 | 4.3 | 4.66 | 2.17 | 4.38 | –
ATATGTAGGTTACCGGGTCATTCAGTTTGCGCAT | 3.18 | 3.3 | 1.31 | 0.869 | 5.44 | 8.51 | 7.05 | 4.85 | 6.88 | –
ACTCGGAGGACAAAGGTCAGAACTACGCCAGTGA | 3.87 | 4.07 | 1.47 | 1.03 | 4.61 | 7.34 | 7.11 | 4.87 | 7.69 | –
CCTAGTTGGTCAGGAAGTCACACACCGGATATGA | 0.197 | 0.331 | 0.553 | 0.257 | 0.239 | 0.696 | 0.592 | 0.308 | 0.322 | –
GTACCAAGGTGAATAGGTCGTTGATGAGTAGGCG | 0.835 | 0.771 | -0.075 | -0.364 | 2.08 | 1.61 | 1.8 | 0.486 | 1.17 | –
CTCGAAAGGGCGTGCTCAGGTGAGTATACCAAAC | 0.538 | 0.109 | -0.329 | -0.824 | 0.533 | -0.312 | 0.0309 | -0.439 | -0.22 | –
ATATGTAGGTTAGCTGGAGTCATTCAGACTAGGC | 0.00563 | 1.28 | -0.0336 | 0.0591 | 2.34 | 3 | 2.47 | 0.982 | 1.63 | –
TCTAGTTCGTCACGGAGGTCACACACGACGGGTA | 3.69 | 3.72 | 2.25 | 1.17 | 4.1 | 2.17 | 3.67 | 3.62 | 3.42 | –
AGAATGAGGTTAGCAAAGATCAGGGAAACGCTTG | 0.688 | 1.07 | -0.0125 | -0.163 | 1.79 | 1.02 | 0.909 | 0.0816 | 0.6 | –
ATCGAAAGGTCGTGAGGTGAGTTTACAGAAAGGC | 5.54 | 4.05 | 0.339 | 0.313 | 5.21 | 4 | 4.18 | 1.98 | 3.05 | –
AGTCAAAGTTCACTAGGTTACGTAAGATTCAGCT | 4.92 | 5.44 | 3.95 | 1.5 | 4.85 | 7.41 | 6.74 | 4.4 | 5.88 | –
TAGCCTCGGTCATTCAGGGGCCAGTATAGAAAGC | 1.19 | 1.14 | 0.485 | 0.157 | 0.242 | -0.061 | -0.248 | -0.569 | -0.514 | –
ATATGTAGGTTAGCGGGGGTCATTCAGACTAGGC | 5.82 | 5.95 | 3.96 | 8.88 | 5.81 | 6.96 | 6.71 | 4.14 | 6.07 | –
ATCGAAAGGTCGTGAAGTGAGTATACAGAAAGGC | 4.52 | 3.75 | 0.493 | 0.774 | 4.76 | 3.21 | 3.51 | 1.42 | 2.63 | –
CTCGAAAGGTCGTGGTCAGGTGAGTATACCAAAC | 5.9 | 4.27 | 0.0394 | 0.247 | 5.02 | 3.26 | 4.6 | 1.21 | 3.34 | –
AGTCGGAGGACAAAGGTCAGAGCTACGCCAGTGA | 3.97 | 4.34 | 1.6 | 0.26 | 5.01 | 7.55 | 7.07 | 5.94 | 7.56 | –
CGTCAAAGTTCAAGGTAATGTAACAGAAAGCAGC | 5.9 | 5.34 | 2.54 | 1 | 4.74 | 4.21 | 5.13 | 2.14 | 3.68 | –
CATAGTTGGTCAAGGTCACACACGCTATAGGTAC | 4.26 | 4.07 | 1.83 | 1.1 | 4.12 | 3.78 | 3.92 | 1.88 | 3.28 | –
TCTACTTGGTCACGGAGGTCACACACGACGGGTA | 3.59 | 3.73 | 3.08 | 1.3 | 3.99 | 3.67 | 4.1 | 3.72 | 3.83 | –
AGAGTGAGGTTACCAAAGATCAGGGAAACGCTTG | 2.09 | 6.39 | 0.104 | 0.461 | 3.01 | 1.54 | 1.63 | 0.448 | 1.15 | –
CTATGTAGGTTAAGGGGGTCATTGAGTTTGAAAG | 5.19 | 4.98 | 2.68 | – | – | 8.96 | 7.92 | 5.98 | 8.13 | 6.12
